Assay [1] in a line: antimalarial activity against Dd2 strain (AID 2302;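 active means growth inhibition above 50% at the single 2 µM test dose, taken to imply half-maximal potency below 2 µM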;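 further: 0% = DMSO untreated growth and 100% = chloroquine plus artemisinin killed control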). Particulars: P. falciparum Dd2 in RBCs, LDH growth readout, 72 h; at 2 µM; stronger effect = higher value.
Assay [2] in a line: HepG2 cytotoxicity, primary screen, cytotoxicity control for P. falciparum antimalarial project, cell-based, ATP luminescence (AID 2303;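 active means inhibition above 50%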;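 further: 0% = DMSO wells and 100% = digitonin-killed cells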). Particulars: HepG2 viability, 24-48 h, at 10 µM, stronger effect = higher value.
Assay [3] has as its target L-lactate dehydrogenase (Plasmodium falciparum (isolate CDC / Honduras)) (UniProt Q27743). Kind of assay: PfLDH activity inhibition – cell lysate, 3D7 strain, counter-screen for P. falciparum growth inhibition project (AID 2304).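 Further: 0% = vehicle and 100% = reference inhibitor.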 The note with it: P. falciparum 3D7 crude extract, LDH APAD/NBT absorbance; at 2 µM; stronger effect = higher value.
The nature of assay [4]: inhibition of 3D7 malaria parasite growth – strain 3D7 (AID 2306).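 Further: 0% = DMSO wells and 100% = chloroquine plus artemisinin control wells.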 Particulars: P. falciparum 3D7 erythrocytic growth, LDH absorbance, 72 h; at 2 µM; stronger effect = higher value.
For assay [5], the target named is Calcium-dependent protein kinase 1 (Plasmodium falciparum (isolate 3D7)) (UniProt P62344). Kind of assay: PfCDPK1 kinase inhibitors, biochemical, TCAMS library (AID 1159585; cut-off not given, nearly all actives have IC50 up to about 0.98 µM;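 further: inhibitors leave more ATP so luminescence rises with inhibition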). The note with it: recombinant PfCDPK1, Kinase-Glo ATP depletion luminescence.
For assay [6], the target named is Plasmodium falciparum protein kinase 6 (PK6, PF3D7_1337100) (UniProt Q8IDW1). Kind of assay: PfPK6 kinase inhibitors, biochemical, TCAMS library (AID 1159586). Particulars: recombinant PfPK6, Kinase-Glo ATP depletion luminescence. Background: Kinase-Glo measures the ATP left after a reaction by luminescence.
Assay [7] deals with Protein kinase 7 (PK7), Plasmodium falciparum 3D7 (PF3D7_0213400) (UniProt Q7YTF7). The assay is described as follows: inhibition of Plasmodium PK7 catalytic activity – biochemical, TCAMS antimalarial set, Kinase-Glo luminescence (AID 1159587). The note with it: recombinant PfPK7, Kinase-Glo ATP depletion luminescence.
In assay [8] the target is Calcium-dependent protein kinase 4 (Plasmodium falciparum (isolate 3D7)) (UniProt Q8IBS5). The assay is described as follows: PfCDPK4 kinase inhibitors, biochemical, TCAMS library (AID 1159588; cut-off not given, nearly all actives have IC50 up to about 0.91 µM). The note with it: recombinant PfCDPK4, Kinase-Glo ATP depletion luminescence.

A number with no mark means an inactive call. For some of these results: Potency and affinity values are given separately. Calls of active or inactive are those of the source. Unless noted, how the calls were made is not given here.

Sequence of Protein kinase 7 (PK7), Plasmodium falciparum 3D7 (PF3D7_0213400) (Q7YTF7 1-343): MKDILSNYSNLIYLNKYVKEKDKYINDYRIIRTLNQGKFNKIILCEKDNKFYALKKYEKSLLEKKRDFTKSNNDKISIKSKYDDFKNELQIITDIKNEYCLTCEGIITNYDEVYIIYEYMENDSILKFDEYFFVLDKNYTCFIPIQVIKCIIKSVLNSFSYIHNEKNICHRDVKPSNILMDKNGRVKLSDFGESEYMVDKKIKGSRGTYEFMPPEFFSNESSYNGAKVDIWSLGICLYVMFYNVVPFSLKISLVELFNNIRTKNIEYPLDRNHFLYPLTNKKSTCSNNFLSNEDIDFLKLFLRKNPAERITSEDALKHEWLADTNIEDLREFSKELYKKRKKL
Sequence of Calcium-dependent protein kinase 4 (Plasmodium falciparum (isolate 3D7)) (Q8IBS5 whole entry, looked up): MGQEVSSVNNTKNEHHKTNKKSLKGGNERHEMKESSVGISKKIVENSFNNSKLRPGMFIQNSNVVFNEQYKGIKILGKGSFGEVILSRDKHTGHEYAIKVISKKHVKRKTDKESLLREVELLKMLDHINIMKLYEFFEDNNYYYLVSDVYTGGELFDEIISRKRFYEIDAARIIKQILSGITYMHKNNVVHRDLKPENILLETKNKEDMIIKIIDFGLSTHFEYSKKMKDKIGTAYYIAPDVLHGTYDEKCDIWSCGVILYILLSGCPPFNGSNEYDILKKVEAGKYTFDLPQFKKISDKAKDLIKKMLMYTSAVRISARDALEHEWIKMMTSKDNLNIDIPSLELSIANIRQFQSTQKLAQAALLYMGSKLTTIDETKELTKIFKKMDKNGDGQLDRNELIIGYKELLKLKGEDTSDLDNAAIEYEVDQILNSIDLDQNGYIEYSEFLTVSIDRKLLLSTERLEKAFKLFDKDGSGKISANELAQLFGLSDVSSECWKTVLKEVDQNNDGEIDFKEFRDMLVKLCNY
Sequence of Plasmodium falciparum protein kinase 6 (PK6, PF3D7_1337100) (Q8IDW1 1-305): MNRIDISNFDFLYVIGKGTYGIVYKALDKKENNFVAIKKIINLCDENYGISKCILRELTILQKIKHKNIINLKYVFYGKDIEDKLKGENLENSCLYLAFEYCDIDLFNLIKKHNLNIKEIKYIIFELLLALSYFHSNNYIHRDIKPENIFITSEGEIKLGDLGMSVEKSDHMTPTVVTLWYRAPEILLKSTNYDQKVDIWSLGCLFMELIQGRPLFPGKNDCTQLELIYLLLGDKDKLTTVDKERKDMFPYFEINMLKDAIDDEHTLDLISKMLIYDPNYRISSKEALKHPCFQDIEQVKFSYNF
Sequence of Calcium-dependent protein kinase 1 (Plasmodium falciparum (isolate 3D7)) (P62344 whole entry, looked up): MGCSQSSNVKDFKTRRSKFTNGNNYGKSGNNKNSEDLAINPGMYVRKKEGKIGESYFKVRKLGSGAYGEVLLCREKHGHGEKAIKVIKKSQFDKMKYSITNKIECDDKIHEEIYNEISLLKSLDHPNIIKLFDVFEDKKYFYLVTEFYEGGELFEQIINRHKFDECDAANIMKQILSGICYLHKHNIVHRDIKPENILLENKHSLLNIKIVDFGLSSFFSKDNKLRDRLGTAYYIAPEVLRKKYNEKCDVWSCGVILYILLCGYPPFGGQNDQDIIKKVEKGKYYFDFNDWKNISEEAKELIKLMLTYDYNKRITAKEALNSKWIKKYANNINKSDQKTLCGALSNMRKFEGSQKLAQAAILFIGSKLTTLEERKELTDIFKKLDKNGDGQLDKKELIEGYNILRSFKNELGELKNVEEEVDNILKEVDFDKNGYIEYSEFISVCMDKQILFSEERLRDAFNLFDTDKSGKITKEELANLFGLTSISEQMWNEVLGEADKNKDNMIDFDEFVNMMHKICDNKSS
Sequence of L-lactate dehydrogenase (Plasmodium falciparum (isolate CDC / Honduras)) (Q27743 whole entry, looked up): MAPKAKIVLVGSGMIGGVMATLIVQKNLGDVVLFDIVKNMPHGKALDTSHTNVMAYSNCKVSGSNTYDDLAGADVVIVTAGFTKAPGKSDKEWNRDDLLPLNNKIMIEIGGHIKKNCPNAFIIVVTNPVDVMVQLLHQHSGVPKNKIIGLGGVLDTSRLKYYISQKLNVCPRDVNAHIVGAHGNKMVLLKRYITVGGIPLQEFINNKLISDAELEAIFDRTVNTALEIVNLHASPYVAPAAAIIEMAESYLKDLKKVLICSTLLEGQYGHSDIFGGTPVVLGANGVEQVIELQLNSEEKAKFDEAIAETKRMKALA

In general, inhibition refers to the change of the read-out against control, counted positive when it falls. Consider `CCOC(=O)CC[C@@H](NC(=O)c1ccc(NCc2ccc3ccc4nc(C)[nH]c(=O)c4c3c2)cc1F)C(=O)N[C@@H](Cc1c[nH]c2ccccc12)C(=O)OCC`, for which the figures for the growth inhibition in assay [1] and in assay [4] were 77% (active) and 98% (active), respectively. For the same compound, the results for the inhibition in assay [2] and in assay [3] were 45% and 0%, respectively. Moreover, the result in assay [5], in assay [6], in assay [7] and in assay [8] was inactive.
`COc1ccc(C=NNc2cc(C)nc3ccccc23)cc1OC`: the growth inhibition in assay [1] is 8%; in assay [4], 91% (active). Moreover, the inhibition in assay [2] was 19%; in assay [3] it was -1%. The result in assay [5], in assay [6], in assay [7] and in assay [8] was inactive.
Consider `CN1CCC(NCc2ccc(-c3cccc(-c4nc5ccccc5[nH]4)c3)cc2)CC1`, for which the growth inhibition in assay [1] was 96% (active); in assay [4], 100% (active). For the same compound, the inhibition was 50% (active) in assay [2] and -5% in assay [3]. Further, the outcome in assay [5], in assay [6], in assay [7] and in assay [8] was inactive.
For the compound `COc1c(C2CCN(CCN3CCC(CNC(=O)c4ccc(-c5ccc(C#N)cc5)cc4)CC3)CC2)ccc2c1CCCC2`, the growth inhibition in assay [1] and in assay [4] was 100% (active) each time. The inhibition was 96% (active) in assay [2] and 0% in assay [3]. Also, the outcome in assay [5], in assay [6], in assay [7] and in assay [8] was inactive.
Turning to `Cn1nc(-c2ccc(Cl)cc2)c2cc(C(=O)NCCN3CCOCC3)sc21`, the growth inhibition is 29% in assay [1] and 97% (active) in assay [4]. Besides, the values for the inhibition in assay [2] and in assay [3] were 21% and -8%, respectively. Also, the outcome in assay [5], in assay [6], in assay [7] and in assay [8] was inactive.
For the compound `CCOc1ccc(-c2noc(-c3c[nH]c4ccccc4c3=O)n2)cc1`, the growth inhibition was 93% (active) in assay [1] and 99% (active) in assay [4]. Besides, the inhibition is -7% in assay [2] and -3% in assay [3]. Moreover, the result in assay [5], in assay [6], in assay [7] and in assay [8] was inactive.
Consider `Nc1nc(N)c2c(ccc3c2ccn3Cc2cc3c(cc2Cl)OCO3)n1`, for which the figures for the growth inhibition in assay [1] and in assay [4] were 94% (active) and 95% (active), respectively. Besides, the inhibition in assay [2] is 58% (active); in assay [3], -5%. In addition, the outcome in assay [5], in assay [6], in assay [7] and in assay [8] was inactive.
For the compound `Cc1ccccc1C1CCN(C2CCC(NC(=O)c3cc4cc(C(C)C)ccc4[nH]3)CC2)CC1` (stereo not given), the growth inhibition in assay [1] was 100% (active); in assay [4], 99% (active). For the same compound, the inhibition in assay [2] was 100% (active); in assay [3], -3%. Also, the result in assay [5], in assay [6], in assay [7] and in assay [8] was inactive.
As for `COc1cc2nc(N(C)CC3COc4ccccc4O3)nc(N)c2cc1OC` (stereo not given), the results for the growth inhibition in assay [1] and in assay [4] were 26% and 94% (active), respectively. In addition, the inhibition in assay [2] was 11%; in assay [3], -1%. In addition, the outcome in assay [5], in assay [6], in assay [7] and in assay [8] was inactive.
Take `COc1cccc(OC)c1C(=O)Nc1cccc(-c2nn3ccccc3c2-c2ccnc(Nc3cccc(F)c3)n2)c1`: the growth inhibition in assay [1] is 38%; in assay [4], 95% (active). In addition, the values for the inhibition in assay [2] and in assay [3] were 3% and 8%, respectively. Also, the result in assay [5], in assay [6], in assay [7] and in assay [8] was inactive.
For the compound `O=C(Nc1ccc(Cn2ncc(N3CCCNCC3)c(Cl)c2=O)cc1)Nc1cccc(C(F)(F)F)c1`, the growth inhibition in assay [1] was 30%; in assay [4] it was 101% (active). Besides, the figures for the inhibition in assay [2] and in assay [3] were 20% and 0%, respectively. For the same compound, the result in assay [5], in assay [6], in assay [7] and in assay [8] was inactive.
Consider `O=C(Nc1ccc(-c2ccc(-c3nc4ccccc4[nH]3)s2)cc1)Nc1ccsc1`, for which the growth inhibition in assay [1] was 54% (active); in assay [4], 100% (active). Besides, the inhibition was 25% in assay [2] and 5% in assay [3]. Moreover, the outcome in assay [5], in assay [6], in assay [7] and in assay [8] was inactive.
As for `CCCCCCN1CCCN(Cc2ccc(C(=O)Nc3ccc(Cl)cc3)cc2)CC1`, the growth inhibition in assay [1] is 54% (active); in assay [4], 89% (active). Further, the inhibition in assay [2] is 50% (active); in assay [3], 3%. For the same compound, the result in assay [5], in assay [6], in assay [7] and in assay [8] was inactive.
As for `CN(Cc1cccc(F)c1)C1CCN(c2cc(NC(=O)c3cccc(F)c3)ccn2)CC1`, the results for the growth inhibition in assay [1] and in assay [4] were 13% and 94% (active), respectively. In addition, the values for the inhibition in assay [2] and in assay [3] were 12% and 3%, respectively. The outcome in assay [5], in assay [6], in assay [7] and in assay [8] was inactive.
In the case of `COc1cccc(NC(=O)CSc2nc(-c3ccccc3Cl)ns2)c1`, the growth inhibition in assay [1] was 100% (active); in assay [4], 99% (active). Further, the results for the inhibition in assay [2] and in assay [3] were 7% and 2%, respectively. Further, the outcome in assay [5], in assay [6], in assay [7] and in assay [8] was inactive.
For `CCn1cc(C=C2Oc3c(ccc(O)c3CN3CCCCC3)C2=O)c2cc(OC)ccc21`, the growth inhibition in assay [1] and in assay [4] was 99% (active) each time. Besides, the inhibition in assay [2] was -9%; in assay [3], -1%. Moreover, the outcome in assay [5], in assay [6], in assay [7] and in assay [8] was inactive.
As for `Cc1cccc2[nH]c(-c3ccc(-c4cccc(CNCC5CCCO5)c4)s3)nc12` (stereo not given), the values for the growth inhibition in assay [1] and in assay [4] were 11% and 93% (active), respectively. Besides, the results for the inhibition in assay [2] and in assay [3] were 26% and -8%, respectively. Besides, the result in assay [5], in assay [6], in assay [7] and in assay [8] was inactive.
Consider `CCOC(=O)c1c[nH]c2c(ccc3ccccc32)c1=O`, for which the growth inhibition in assay [1] and in assay [4] was 96% (active) each time. Besides, the results for the inhibition in assay [2] and in assay [3] were -5% and 3%, respectively. Further, the outcome in assay [5], in assay [6], in assay [7] and in assay [8] was inactive.
In the case of `CN1c2ccccc2Sc2cc(CNCCSCCNCc3ccc4c(c3)Sc3ccccc3N4C)ccc21`, the growth inhibition in assay [1] was 44%; in assay [4], 84% (active). The values for the inhibition in assay [2] and in assay [3] were 58% (active) and 0%, respectively. The outcome in assay [5], in assay [6], in assay [7] and in assay [8] was inactive.
Take `COc1cccc2c(NN=Cc3ccccc3F)ccnc12`: the growth inhibition in assay [1] was 37%; in assay [4], 96% (active). The inhibition in assay [2] was 6%; in assay [3], 1%. Besides, the result in assay [5], in assay [6], in assay [7] and in assay [8] was inactive.

These data come from PubChem BioAssay.
